# In the library only some 3.3% were active in any assay of this set; here they are far more common.
# Epigenetic mod = epigenetic modulators derepressing GFP locus in mouse cells; mouse C127i GFP locus derepression, cytometry, 30 h; 68,000 tested, 0.09% active; AID 597; Potency, µM (doses to about 46.1 µM), for inactives: top-dose GFP derepression (activation); further: % of control where 0% means no effect
#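 Derepression screen: silenced CMV-GFP reporter in murine C127i cells, 30 h compound incubation at 37 C, washed cells imaged by laser-scanning cytometer to enumerate GFP-expressing objects of 20 to 120 um.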
# Bst PK mod = modulators of Bacillus stearothermophilus pyruvate kinase; 51,000 tested, 1.2% active; Potency, µM; AID 361; purified pyruvate kinase, luminescence ATP production; ribose 5-phosphate activator present at AC10; in the data active means potency below about 11 µM; inconclusive means mostly about 12 µM to 25 µM;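 the screen sought inhibitors and activators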;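 further: potency means the concentration at half of the fitted maximal effect; scaled between full activation by ribose 5 phosphate and full inhibition by luteolin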
# HBB splice mod = alters splicing of the hemoglobin beta chain; Potency, µM (doses to about 46.1 µM), without a hit: top-dose activation, most hits filed as activators; AID 925; HBB splicing reporter cell assay, activation; EGFP reporter with mutant IVS2-654 intron; response scale: normalised to 500 nM splice-correcting PNA; 65,000 tested, 0.06% active; further: potency means the concentration at half of the fitted maximal effect; 0% is about no effect
#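 HeLa cells stably expressing EGFP interrupted by mutant beta-globin intron 2 (IVS2-654), 500/well in 2% FCS. Treated with compound for 2 days at 37C. Splicing correction scored as total well GFP intensity (488 nm excitation, 500-520 nm emission); 500 nM antisense PNA served as control.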
# GBA mod = modulators of human glucocerebrosidase; purified enzyme, resorufin glucoside fluorescence (screen aimed at inhibitors), 20 min; P04062; 48,000 tested, 1.1% active; Potency, µM; in the data active means potency below about 15 µM; inconclusive means mostly about 16 µM to 33 µM;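 further: potency means the concentration at half of the fitted maximal effect; the screen sought inhibitors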
# Target sequence (P04062 whole entry, looked up): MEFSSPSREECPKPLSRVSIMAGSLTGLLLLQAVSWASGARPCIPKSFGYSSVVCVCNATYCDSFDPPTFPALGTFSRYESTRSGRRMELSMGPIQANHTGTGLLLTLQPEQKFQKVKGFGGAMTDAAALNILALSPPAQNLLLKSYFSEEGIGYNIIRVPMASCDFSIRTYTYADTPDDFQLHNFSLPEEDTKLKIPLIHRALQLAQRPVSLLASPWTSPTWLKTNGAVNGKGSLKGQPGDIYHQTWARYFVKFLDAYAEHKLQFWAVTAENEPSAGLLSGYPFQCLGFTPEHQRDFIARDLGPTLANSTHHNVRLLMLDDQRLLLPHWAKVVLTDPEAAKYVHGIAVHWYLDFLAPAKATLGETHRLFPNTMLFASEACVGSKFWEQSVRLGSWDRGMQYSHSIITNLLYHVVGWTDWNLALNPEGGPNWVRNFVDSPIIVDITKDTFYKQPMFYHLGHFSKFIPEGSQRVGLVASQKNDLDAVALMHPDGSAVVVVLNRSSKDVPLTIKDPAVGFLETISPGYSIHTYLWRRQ
#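 Compounds titrated against 0.2 nM normal enzyme, 30 uM resorufin beta-D-glucopyranoside substrate, citrate/phosphate buffer with taurocholate and tween-20, pH 5.9. Reaction ran 20 min at room temperature; fluorescence (Ex 548/Em 600) gave AC50.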
# FLuc inh = blocks Photinus pyralis firefly luciferase activity; Potency, µM (series often up to 57.1 µM), for inactives: at the highest dose activity change, negative = inhibition, usual class: inhibitors; P08659; 72,000 tested, 2.2% active; AID 411; purified firefly luciferase, luminescence, 8 min; further: potency means the concentration at half of the fitted maximal effect; on the % scale 0 is the no-effect control and ±100 the full control effect; nearly all actives have a fitted effect of over 40% in size
#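 Here, luciferase activity is measured as luminescence following an 8 min room-temperature reaction at 10 uM ATP, pH 7.2. Every library sample is titrated.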
# UbGFP stabilizer = inhibits proteasome, raising ubiquitin-GFP reporter fluorescence | Ubiquitin-GFP reporter cells, proteasome inhibition, GFP fluorescence; response scale: untreated = 0%, 10 µM MG-132 = 100% | Potency, µM (series often up to 45.9 µM), for inactives: top-dose activation (GFP accumulation), actives largely listed as activators | 67,000 tested, under 10 active; active means well fitted activation curve with a large enough effect, not every such curve was filed as active; inconclusive means small, poorly fitted or top-dose-only effect, or another doubt; inactive means no such curve, though single readings can be large or run the other way; further: potency means the concentration at half of the fitted maximal effect
#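 Reporter cells (U2OS, ubiquitin-G76V-GFP fusion) are plated overnight, then treated 4 hr at 37 °C with compound titrations from 46 uM down to 2.9 nM. Activity is scaled against untreated cells and 10 uM MG-132.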
# An asterisk follows results filed as active; i = inactive; ? = inconclusive; nt = not tested or not shown; ! = a repeat was not active; [ ] = remark or other dose. Unless noted, the call rests on the fitted dose curve; in most records, active means well fitted curve in the direction sought with a large enough effect; inconclusive means small, poorly fitted or top-dose-only effect, or another doubt; inactive means no such curve, though single readings can be large; an effect the other way counts as inactive or inconclusive.
SMILES,Epigenetic mod,Bst PK mod,HBB splice mod,GBA mod,FLuc inh,UbGFP stabilizer
c1ccc(CN2CCN(c3nc4ccccc4n4cnnc34)CC2)cc1,7%,nt,0%,nt,-4%,7%
COc1ccccc1-c1cc(C(=O)NCc2ccc(Cl)cc2)no1,0%,>57,-1%,>77,-2%,-11%
CCN1C=CC(=C2C(=O)c3ccccc3C2=O)C=C1,6%,nt,1%[9.22 µM],nt,0.32µM*,10%
CCC(C)C(=O)N1CCc2cc(-c3csc(N)n3)ccc21 (stereo not given),-2%,8.1*,nt,?,10µM*,-3%
c1cn2c(NC3CCCC3)c(-c3ccc(N4CCOCC4)cc3)nc2cn1,nt,nt,0%,nt,2.5µM*,5%
O=C(Cc1c(O)c2ccccc2[nH]c1=O)NC1CCCCCC1,3%,>57,0%[57.5 µM],>77,-5%,-5%
O=C(NCC12CC3CC(CC(C3)C1)C2)c1cc2n(n1)C(C(F)(F)F)CC(c1ccco1)N2 (stereo not given),12%,>57,-1%,13*,-1%,1%
CCc1nnc(NC(=O)CSc2nnc(Cc3ccccc3)o2)s1,1%,>57,-1%,?,2%,-3%
COc1ccc(Oc2ncc3nc(-c4cccs4)c(=O)n(CCC#N)c3n2)cc1,5%[9.22 µM],nt,2%,nt,0%[11.4 µM],-8%
Cc1cccc(N=c2oc3cc(O)ccc3cc2C(N)=O)c1,1%,nt,-1%,nt,-15%,7%
O=C(Nc1ccc2nc3n(c(=O)c2c1)CCCCC3)c1ccccn1,0%,nt,-1%,nt,13µM*,-6%
CCN(CC)C(=O)Oc1ccc2c(=O)c(-c3ccccc3)coc2c1,3%,nt,5%,>77,16µM*,-3%
CO[C@H]1COC(=O)C/C=C\[C@H](C)[C@@H](NS(=O)(=O)c2ccc(C)cc2)COC(=O)CCC[C@@H]1C,nt,nt,1%[9.22 µM],nt,0%[11.4 µM],nt
C/C(CCC(=O)OC[C@@H]1O[C@H](C#Cc2ccccc2)C=C[C@@H]1Oc1ccc(C)cc1)=N/O[C@@H](C)CN1CCCCc2nc(C)c(C)cc21,nt,nt,1%[9.22 µM],nt,1%[11.4 µM],nt
c1ccc2c(N3CCCC3)nc(-c3ccncc3)nc2c1,0%,i,3%[0.369 µM],>77,1%,nt
OCCOCCNc1ncnc2c1cnn2-c1ccc(Cl)cc1,6%[20.6 µM],11*,nt,nt,10µM*,nt
O=C(/C=C\Nc1cccc(F)c1)c1ccc2c(c1)OCO2,0%,nt,-4%[0.0738 µM],nt,0.4µM*,18%[9.17 µM]
Cn1c(=O)c2cn(-c3ccc4c(c3)OCCO4)cc2n(C)c1=O,1%,5.6*,1%[57.5 µM],>77,-14%,-2%
O=c1/c(=C\c2cccnc2)sc2nc3ccccc3n12,3%,nt,-1%,>77,-10%,0%
O=C(COC(=O)c1cccc(NC(=O)c2ccco2)c1)c1ccc(Br)cc1,-4%,nt,-1%[0.0738 µM],nt,2.5µM*,2%[9.17 µM]
COC(=O)[C@H](Cc1ccccc1)NC(=O)C/C=C\[C@@H](C)[C@@H](CO)OC,nt,nt,1%[9.22 µM],nt,1%[11.4 µM],nt
O=C(Nc1ccc(NC(=O)c2ccco2)nc1)c1ccccn1,-1%,nt,-1%,>77,10µM*,-5%
Cc1nc(N2CCOCC2)c2nc(-c3ccccc3)n(CCCN3CCCCC3C)c2n1 (stereo not given),nt,nt,-1%,nt,nt,5%
Cc1nn(C(=O)c2cccs2)c(N)c1-c1ccccc1,nt,nt,-1%,nt,16µM*,-11%
CC(C)(C)n1cnc2cc(NS(=O)(=O)c3ccc(Br)cc3)ccc21,4%[20.6 µM],2.5*,nt,nt,0%[25.5 µM],nt
SMILES,Epigenetic mod,Bst PK mod,HBB splice mod,GBA mod,FLuc inh,UbGFP stabilizer
C/C(CCN1CCCc2nc(C)c(C)cc21)=N\O[C@@H](C)CN1CCCc2nc(C)c(C)cc21,nt,nt,4%[9.22 µM],nt,0%[11.4 µM],nt
N#CC(C#N)=c1ccc2c(c1)NC1(CCCCC1)N=2,-2%,nt,0%[57.5 µM],nt,7.9µM*,-3%
O=Nc1c(-c2c(O)[nH]c3ccccc23)[nH]c2ccccc12,-1%,nt,1%,nt,25µM*!,3%
COc1ccc([C@@H](Nc2ncccn2)c2cc3c(cc2O)OCO3)cc1,-3%[9.22 µM],nt,5%[9.22 µM],nt,4%[11.4 µM],-10%[9.17 µM]
Cc1cc(N2CCOCC2)nc2ccc(NC(=O)CCC(=O)N3CCC(C)CC3)cc12,1%,nt,0%,1.7*,-19%,-1%
COc1ccc(-n2c(=O)c(-c3ccc(Cl)cc3)nc3cnc(N4CCNCC4)nc32)cc1,12%[9.22 µM],nt,0%,nt,2%[11.4 µM],-4%
CC(C)Oc1ccc(C(=O)Nc2ccc(N(C)C)cc2)cc1,-2%,nt,2%[0.0738 µM],nt,3.2µM*,-18%[9.17 µM]
CC(C)(C)Nc1ncnc2c1cnn2-c1ccccc1,nt,nt,0%,nt,5µM*,-4%
O=C(NCCN1CCOCC1)c1ccc2c(c1)ncn2C1CCCCC1,-3%,>57,2%,15*,-1%,-2%
CCc1cc2c(nc1CC)CCN(CC/C(C)=N/OCC[C@@H]1C=C[C@H](OC(C)=O)[C@H](COC(C)=O)O1)C2,nt,nt,2%[9.22 µM],nt,2%[11.4 µM],nt
CC(C)(C)c1ccc(C(=O)Nc2cnccn2)cc1,3%,5.6*,-3%,>77,4µM*,8%
O=C(Nc1ccc(F)cc1)N(Cc1ccco1)Cc1cc2cc3c(cc2[nH]c1=O)OCO3,4%,3.8*,nt,11*,-1%,-3%
CCc1ccc(N2C(=O)c3sc4nnc(C)c(=O)n4c3C2=O)cc1,10µM*,nt,-1%,nt,-3%,-19%
O=C(Nc1ccc(N2CCCC2)cc1)c1ccc(Br)o1,-2%,nt,-1%[0.0738 µM],nt,2.5µM*,-9%[9.17 µM]
Cc1cccc(-c2nnc(-c3ccc(N)cc3)o2)c1,4%,9*,-2%,>77,13µM*,-1%
CCOC(=O)Nc1ccc(Oc2ccccc2)cc1,0%,nt,5%,>77,-29%,2%
COc1ccccc1-c1ccc2ncnc(Nc3ccccc3)c2c1,-1%[9.22 µM],nt,-1%,nt,0%[2.29 µM],1%
COc1cc2ccccc2cc1C(=O)Nc1ccc(N2CCN(C)CC2)cc1,0%,11*,1%[57.5 µM],>77,10µM*,-1%
O=C(O)c1ccc(N[C@H](c2ccccc2)c2ccc3cccnc3c2O)cc1,0%[9.22 µM],nt,0%[9.22 µM],nt,2%[11.4 µM],-5%[9.17 µM]
COc1ccc(C)cc1-n1nnnc1SCc1cn2ccsc2n1,6%,>57,0%[57.5 µM],>77,3%,-4%
CN1CCN(S(=O)(=O)c2ccc(NC(=O)c3ccc(F)cc3)cc2)CC1,6%,>57,0%,14*,2%,-1%
Cc1cc(NC(=O)c2ccccc2)ncc1NC(=O)c1ccco1,2%,i,nt,>77,25µM*,3%
Oc1c(C(Nc2nc3ccccc3s2)c2ccco2)ccc2cccnc12 (stereo not given),-2%,nt,5%,>77,-3%,2%
